# Source: PubChem BioAssay (National Center for Advancing Translational Sciences (NCATS))
# Only some compounds are listed: those with a hit (about 0.74% of all), similar ones and a draw of the others.
# Akt phos inh: HTS Assay for Inhibitors of Akt Phophorylation: Primary Screen; 0.32% of 360,000 active; AID 651550, 2012; activity change, % for hits at 50 µM; Neuro2A IGF-stimulated pAkt S473 HTRF, 20 min; stronger effect = lower value; in the data active = activity change below about -80%; inconclusive = mostly about -51% to -80%; note: % is set by controls: 0 for no effect and ±100 for the full control effect
#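 Neuro2A cells in DMEM with 0.5% FBS, overnight at 37 deg C, given compound at single 50 µM final, then IGF (6 nM final) for 20 min at 37 deg C. Lysed; phospho-Akt Ser473 by HTRF after 24 h, 665/615 ratio.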
# LDHA inh: qHTS assay for inhibitors of human lactate dehydrogenase. L-lactate dehydrogenase A chain (Homo sapiens), P00338. purified LDHA, NADH/diaphorase-resazurin fluorescence; stronger effect = lower value. activity change, % (values are at about 110 or 230 µM). 0.15% of 480,000 active; in the data active = activity change below about -30%; inconclusive = mostly about -25% to -30%;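 note: plate controls were DMSO wells for no effect and wells without enzyme for full effect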
#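 Human LDH5 at 2 nM final in Tris HCl pH 7.4 with 0.06 mM NADH and 0.2 mM pyruvate, reacted 5 minutes at room temperature. Remaining NADH coupled via diaphorase/resazurin; resorufin fluorescence read at 0 and 20 minutes, normalized to enzyme-free and DMSO wells.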
# Glioma ERSR ind: qHTS for Inducers of the Endoplasmic Reticulum Stress Response (ERSR) in Human Glioma: qHTS; U87-MG GRP78 promoter luciferase reporter, 16 h; Potency, µM, without a hit: top-dose activation, most hits filed as activators; 0.02% of 420,000 active; AID 602332, 2012; note: potency is the fitted concentration of half-maximal effect; series mostly up to about 76 µM; % of control where 0% means no effect; nearly all actives have a fitted effect of over 35% in size
#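 Stably transfected U87-MG human glioma cells carrying a GRP78-based luminescent sensor were seeded at 1000 cells/well, pin-dosed with compounds and incubated 16 h. Luciferase reagent was then added, and end-point luminescence was read after 10 min at room temperature.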
# Vif-APOBEC3G blk: qHTS for Inhibitors of Vif-A3G Interactions: qHTS. 0.076% of 410,000 active. HeLa A3G-eYFP + Vif (tagged APOBEC3G with the HIV-1 protein that degrades it), YFP fluorescence, overnight. Potency, µM (doses to about 46.1 µM), for inactives: top-dose activity, negative = active, hits mostly inhibitors; note: potency is the fitted concentration of half-maximal effect; % is set by controls: 0 for no effect and ±100 for the full control effect; nearly all actives have a fitted effect of over 60% in size
# Target sequence (Q9HC16 whole entry, looked up): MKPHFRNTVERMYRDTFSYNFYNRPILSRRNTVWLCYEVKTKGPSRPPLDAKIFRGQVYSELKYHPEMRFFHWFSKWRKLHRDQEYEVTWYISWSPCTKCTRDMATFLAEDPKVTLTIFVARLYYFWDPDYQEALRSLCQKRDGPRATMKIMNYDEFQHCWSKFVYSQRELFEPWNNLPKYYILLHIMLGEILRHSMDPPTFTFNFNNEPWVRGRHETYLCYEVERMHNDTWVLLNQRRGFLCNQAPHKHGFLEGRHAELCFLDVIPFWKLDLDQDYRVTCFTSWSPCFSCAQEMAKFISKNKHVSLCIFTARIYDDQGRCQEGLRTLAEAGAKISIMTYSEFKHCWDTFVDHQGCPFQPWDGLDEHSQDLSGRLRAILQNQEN
#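 HeLa cells stably expressing Vif and C-terminally eYFP-tagged A3G, seeded overnight at 37 deg C, then exposed to compound by pintool overnight at 37 deg C. Rise in yellow fluorescence (Ex 488/Em 500-530, Acumen) marks blocked Vif-driven A3G degradation.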
# Vif-APOBEC3F blk: qHTS for Inhibitors of Vif-A3F Interactions: qHTS. HeLa A3F-eYFP + Vif (tagged APOBEC3F with the HIV-1 protein that degrades it), YFP fluorescence increase. Potency, µM (highest dose often 46.1 µM), for the others: top-dose activity, negative = active. 0.2% of 390,000 active; note: potency is the fitted concentration of half-maximal effect; % of control where 0% means no effect; nearly all actives have a fitted effect of over 65% in size
#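 Fluorescence increase (Ex 488/Em 500-530) after overnight compound treatment at 37 deg C flags inhibition of Vif-driven A3F-eYFP loss in stable HeLa A3F-eYFP/Vif cells seeded overnight beforehand.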
# PINK1 expr mod: A Quantitative High throughput Screen to Identify Chemical Modulators of PINK1 Expression. PINK1 immunofluorescence, high-content cytometry, 24 h. Potency, µM (doses to about 76.6 µM), without a hit: top-dose activation (PINK1 increase), hits mostly activators. 0.2% of 410,000 active. AID 624263, 2012; active = well fitted activation curve with a large enough effect; inconclusive = small, poorly fitted or top-dose-only effect; cell line not stated here; note: potency is the fitted concentration of half-maximal effect; % of control where 0% means no effect; nearly all actives have a fitted effect of over 65% in size
#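 Stable cell line treated 24 h with compounds at 5 concentrations (CCCP controls), then fixed and immunostained for PINK1 plus nuclear and cell stains; PINK1 immunofluorescence quantified by laser-scanning microplate cytometry.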
# The depositor's hits bear a star; i = inactive; ? = inconclusive; / = no result shown; ! = a repeat was not active; [ ] = remark or other dose. Unless noted, calls come from the whole dose curve; as a rule, active = well fitted curve in the direction sought with a large enough effect; inconclusive = small, poorly fitted or top-dose-only effect, or another doubt; inactive = no such curve, though single readings can be large; an effect the other way counts as inactive or inconclusive.
SMILES,Akt phos inh,LDHA inh,Glioma ERSR ind,Vif-APOBEC3G blk,Vif-APOBEC3F blk,PINK1 expr mod
Fc1ccc(N2CCN(Cc3ccccn3)CC2)cc1,i,-31*,1%,-2%,9%,0%
O=C1C2C3C=CC(CC3)C2C(=O)N1c1ccc(F)cc1 (stereo not drawn),i,-4,-3%,-1%,11%,-1%
COc1ccc(N2CC(O)=C(c3nc4ccccc4s3)C2=N)cc1,?,0,-3%,-10%,-10%,11µM*
CCNC(=O)c1cccc2c(=O)c(C)c(-c3ccccc3)oc12,/,-2,/,/,/,/
O=C(N=Nc1c(O)[nH]c2ccccc12)c1cc(-c2cccs2)[nH]n1,i,-39*,2%,0%,12%,9%
O=C(CSc1nnc2ccccn12)Nc1ccc(S(=O)(=O)N2CCCC2)cc1,/,2,/,/,/,/
CCN1N=C(c2ccccc2)Cn2c1nc1ccccc12,-107%*,-3,-4%,-7%,-8%,2%
CC(=O)c1ccc(N=Cc2c(O)n(-c3cc(Cl)ccc3N3CCOCC3)c(=O)c3ccccc23)cc1,-120%*,1,-4%,-1%,-15%,1%
C/C(Cc1ccccc1)=N\NC(N)=S,/,-6,/,/,/,/
N#CCCN1CCN(c2ccc(C(=O)O)cc2NS(=O)(=O)c2ccc(F)cc2)CC1,/,-1,/,/,/,/
CC[N+](C)(C(=O)O)/C(=C\c1ccccc1)c1ccnc2ccccc12 (stereo not drawn),/,-12,3%,11µM*,/,1%
O=C(CSc1ncnc2c1sc1cccc(F)c12)NC1CCCCC1,/,1,/,/,/,/
N=C1/C(=C/c2coc3ccccc3c2=O)C(=O)N=C2SC(c3ccco3)=NN12,i,-8,-2%,-2%,?,9%
CCNC(=O)NC(=O)C(C)N(C)CC(=O)Nc1cccc2ccccc12 (stereo not drawn),/,-33*,/,/,/,/
CC1CCN(C(=O)COc2cc(O)c3c(=O)cc(-c4ccccc4)oc3c2)CC1,/,-1,/,/,/,/
O=C(NC1CC1)C1CCCN(C(=O)c2ccc3cc[nH]c3c2)C1 (stereo not drawn),/,-8,/,/,/,/
Fc1ccccc1CN1CCCCCCC1,-104%*,-16,-4%,-5%,4%,-2%[38.3 µM]
O=C(OCC(=O)c1cccc2ccccc12)c1cc(=O)c2ccccc2o1,/,2,/,/,/,/
CCOC(=O)C1=C(C)OC(N)=C(C#N)C1c1ccccc1 (stereo not drawn),i,1,-2%,0%,-5%,1%
CCOC(=O)c1cc(-c2ccccc2)sc1NC(=O)C(C)(C)C,i,0,-4%,0%,-2%,12%
O=C(Nc1cccc([N+](=O)[O-])c1)c1ccncc1,i,-4,-3%,-4%,-1%,3%
CN(C)c1ccc(/C=C/c2ccnc3ccccc23)cc1C=O,/,12,-5%,7.1µM*,/,9%
COc1ccc(-c2nc3ccccc3c(=O)o2)cc1OC,-119%*,-9,4%,-1%,5%,-4%
O=C(CSc1ncnc2sc3c(c12)CCCCC3)NCc1ccco1,i,-1,1%,-25%,-2%,2%
O=C(CSc1ncnc2c1oc1ccccc12)Nc1cccc(Cl)c1,-108%*,-6,2%,0%,6%,12%
SMILES,Akt phos inh,LDHA inh,Glioma ERSR ind,Vif-APOBEC3G blk,Vif-APOBEC3F blk,PINK1 expr mod
CC(=O)c1ccc(Nc2nc3ccccc3nc2NS(=O)(=O)c2cccs2)cc1,i,-2,-3%,-6%,15%,40µM*
Cc1cc2ccccn2c1C(=O)c1cccc([N+](=O)[O-])c1,i,-8,-7%,2%,1%,6%
CCOc1ccc(-c2nc(CNC(=O)Nc3ccc(C)c(C)c3)c(C)o2)cc1,/,-9,/,/,/,/
CCS(=O)(=O)N1CCC(NC(=O)c2ccccc2C(=O)c2ccc(Cl)cc2)CC1,/,-31*,/,/,/,/
O=C(NCCc1ccccn1)c1ccc2c3c(cccc13)CC2,/,-4,/,/,/,/
C=C(C)c1ccc(C(C)(C)NC(=O)NCc2ccco2)cc1,i,-1,2%,5%,7%,-1%
CCCCn1c(CN2CCN(C)CC2)nc2ccccc21,-116%*,7,-4%,-2%,4%,1%
Cn1c(CCCOc2ccc(Cl)cc2Cl)nnc1SCC(=O)Nc1nccs1,i,2,0%,2%,-1%,13µM*
COc1cccc(C(=O)N2CCOCC2)c1OC,i,-9,-4%,-4%,8%,1%
COc1cc(NC(=O)C(C)n2nc(-c3ccccc3)c3c(c2=O)CCCC3)cc(OC)c1 (stereo not drawn),/,-32*,/,/,/,/
Cc1cc(C)cc(NC(=O)/C=C/c2ccc([N+](=O)[O-])s2)c1,i,-9,-3%,?,11µM*,?
CCOc1cc2c(cc1NC(=O)CC1C=CCC1)OC(C)C2 (stereo not drawn),/,0,/,/,/,/
CCc1noc(CN(C)CC2CN(CC)c3ccccc3O2)n1 (stereo not drawn),/,10,/,/,/,/
Cc1cccc(-c2nc(C#N)c(N3CCCCC3)o2)c1,i,-3,3%,-9%,-2%,-1%
O=Cc1cccn1-c1ccc(Cl)cc1Cl,/,4,/,/,/,/
CCOc1ccc2nc(NS(=O)(=O)c3cccs3)sc2c1,i,-3,3%,-1%,8%,-1%
O=C(Nc1ccc(N2CCN(C(=O)c3ccccc3)CC2)c(Cl)c1)c1ccc(Br)o1,-86%*,-1,-6%,2%,-12%,-16%[38.3 µM]
Cc1[nH]n2c(=O)c3c(nc2c1-c1cccc2ccccc12)CCC3,-114%*,0,-6%,-1%,-1%,-1%
CCCCCCCCCc1nc2sc3c(c2c(=O)n1NC(=O)c1ccc([N+](=O)[O-])cc1)CC(C)(C)OC3,i,8,-5%,-11%,?,13µM*
O=S(=O)(c1ccc(F)cc1)N1CCC(N2CCCCCC2)CC1,i,-22,-4%,-8%,-3%,1%
